Measurements: PubChem BioAssay (EPA / NIEHS)
Activity calls are given as the source filed them. Rule for the calls: active = hit-call score of the fitted dose curve at least 0.9, where 1 is the maximum; inactive = score below 0.9.

Experiments:
[1] = read-out: Transforming growth factor beta 1 (TGFb1), TGFB1 (gene 7040); assay: BSK_KF3CT_TGFb1: BioMAP Diversity Plus: KF3CT Assay for Transforming growth factor beta 1 (TGFb1) Biomarker Activity (AID 2283072); details: primary human keratinocytes with fibroblasts; actives raise or lower the signal
Outline: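 Human keratinocyte plus foreskin fibroblast primary co-culture, dosed with chemical for 24 h. TGF-b1 quantified by ELISA. Activity fitted bidirectionally against DMSO negative control as baseline.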

[2] = read-out: Matrix Metallopeptidase 9 (MMP9), MMP9 (gene 4318); assay: BSK_KF3CT_MMP9: BioMAP Diversity Plus: KF3CT Assay for Matrix Metallopeptidase 9 (MMP9) Biomarker Activity (AID 2283074); details: primary human keratinocytes with fibroblasts; actives raise or lower the signal;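 for AC50: MMP9 protein level quantified by ELISA in the co-culture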
Outline: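 Human keratinocyte and foreskin fibroblast co-culture exposed to chemicals for 24 h; MMP9 biomarker measured by ELISA, bidirectional fitting relative to DMSO; cytotoxicity tracked by SRB total protein staining in parallel cultures.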

[3] = read-out: urokinase plasminogen activator (uPA), PLAU (gene 5328); assay: BSK_KF3CT_uPA: BioMAP Diversity Plus: KF3CT Assay for urokinase plasminogen activator (uPA) Biomarker Activity (AID 2283075); details: primary human keratinocytes with fibroblasts; actives raise or lower the signal
Outline: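 Primary human keratinocyte/foreskin fibroblast co-culture exposed to chemical; uPA measured by ELISA at 24 h. Bidirectional fit versus DMSO, with parallel SRB total-protein staining for cytotoxicity.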

[4] = read-out: CD40, CD40 (gene 958); assay: BSK_LPS_CD40: BioMAP Diversity Plus: LPS Assay for CD40 Biomarker Activity (AID 2283076); details: primary human HUVEC with PBMC; actives raise or lower the signal
Outline: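 Using a multiplexed primary human co-culture (umbilical vein endothelium plus PBMC), CD40 was read by ELISA 24 h after dosing, with cytotoxicity tracked by sulforhodamine B staining of parallel cultures and activity fitted bidirectionally versus DMSO.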

[5] = read-out: E-selectin (Homo sapiens) (UniProt P16581); assay: BSK_LPS_Eselectin: BioMAP Diversity Plus: LPS Assay for Eselectin Biomarker Activity (AID 2283077); details: primary human HUVEC with PBMC; actives raise or lower the signal
Outline: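 Dose chemical onto LPS-driven HUVEC/PBMC co-culture; after 24 h, run ELISA for E-selectin; fit up- and down-going responses relative to DMSO control.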

[6] = read-out: Interleukin-8 (IL8), CXCL8 (gene 3576); assay: BSK_LPS_IL8: BioMAP Diversity Plus: LPS Assay for Interleukin-8 (IL8) Biomarker Activity (AID 2283078); details: primary human HUVEC with PBMC; actives raise or lower the signal
Outline: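 In this LPS system, chemical-treated human umbilical vein endothelium/PBMC co-cultures were harvested at 24 h for IL-8 ELISA.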

[7] = BSK_LPS_SRB: Viability Assessment in the BioMAP Diversity Plus: LPS Assay (AID 2283079); details: primary human HUVEC with PBMC;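 note: total protein by sulforhodamine B absorbance as a cytotoxicity measure; measured one day after compound addition; fitted in both directions against DMSO so loss or gain of signal counts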
Outline: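 Cytotoxicity endpoint in human endothelial–PBMC co-culture: 24 h exposure, then SRB (0.1%) staining, 560 nm read.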

[8] = read-out: Interleukin-1 alpha (IL1a), IL1A (gene 3552); assay: BSK_LPS_IL1a: BioMAP Diversity Plus: LPS Assay for Interleukin-1 alpha (IL1a) Biomarker Activity (AID 2283080); details: primary human HUVEC with PBMC; actives raise or lower the signal
Outline: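 Primary human HUVEC and PBMC co-culture stimulated with LPS is dosed and harvested at 24 h. Both increases and decreases in ELISA-measured IL-1a are scored relative to DMSO.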

[9] = read-out: Monocyte Chemoattractant Protein-1 (MCP1), CCL2 (gene 6347); assay: BSK_LPS_MCP1: BioMAP Diversity Plus: LPS Assay for Monocyte Chemoattractant Protein-1 (MCP1) Biomarker Activity (AID 2283081); details: primary human HUVEC with PBMC; actives raise or lower the signal
Outline: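 Values derive from bidirectional fitting against DMSO of ELISA-measured MCP-1 in a human primary endothelial and mononuclear cell co-culture, 24 h after chemical addition under LPS activation.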

[10] = read-out: Macrophage colony-stimulating factor (MCSF), CSF1 (gene 1435); assay: BSK_LPS_MCSF: BioMAP Diversity Plus: LPS Assay for Macrophage colony-stimulating factor (MCSF) Biomarker Activity (AID 2283083); details: primary human HUVEC with PBMC; actives raise or lower the signal
Outline: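 Bidirectional fit versus DMSO of ELISA-measured M-CSF in co-cultured human umbilical vein endothelial cells and PBMC, sampled 24 h after dosing.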

[11] = read-out: Tissue Factor, F3 (gene 2152); assay: BSK_LPS_TissueFactor: BioMAP Diversity Plus: LPS Assay for Tissue Factor Biomarker Activity (AID 2283084); details: primary human HUVEC with PBMC; actives raise or lower the signal
Outline: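 Read-out: CD142 ELISA, 24 h. System: LPS-driven human endothelial/PBMC co-culture. Analysis: up- or down-signal fitted against DMSO.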

[12] = read-out: Tumor necrosis factor (Homo sapiens) (UniProt P01375); assay: BSK_LPS_TNFa: BioMAP Diversity Plus: LPS Assay for Tumour Necrosis Factor alpha (TNFa) Biomarker Activity (AID 2283085); details: primary human HUVEC with PBMC; actives raise or lower the signal
Outline: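 Human umbilical vein endothelial cells co-cultured with PBMC were exposed to test chemical and TNFa measured by ELISA 24 h after dosing. Bidirectional curve fitting was done relative to DMSO as negative control and baseline.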

[13] = read-out: Vascular cell adhesion molecule 1 (VCAM1), VCAM1 (gene 7412); assay: BSK_LPS_VCAM1: BioMAP Diversity Plus: LPS Assay for Vascular cell adhesion molecule 1 (VCAM1) Biomarker Activity (AID 2283086); details: primary human HUVEC with PBMC; actives raise or lower the signal
Outline: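 Human umbilical vein endothelial cells co-cultured with peripheral blood mononuclear cells under LPS stimulation were exposed to test chemical for 24 h. VCAM-1 levels were then measured by ELISA, with bidirectional curve fitting relative to DMSO as negative control and baseline.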

[14] = read-out: CD38, CD38 (gene 952); assay: BSK_SAg_CD38: BioMAP Diversity Plus: SAg Assay for CD38 Biomarker Activity (AID 2283087); details: primary human HUVEC with PBMC; actives raise or lower the signal
Outline: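 Fluorescence ELISA of cell-surface CD38 served as the read-out, with either increase or decrease fitted against DMSO controls. Cells were a human umbilical vein endothelium plus PBMC co-culture under SEB/TSST-1 stimulation, measured 24 h after dosing.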

[15] = read-out: CD40, CD40 (gene 958); assay: BSK_SAg_CD40: BioMAP Diversity Plus: SAg Assay for CD40 Biomarker Activity (AID 2283088); details: primary human HUVEC with PBMC; actives raise or lower the signal
Outline: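 Endpoint derived by fitting increases or decreases versus DMSO controls. CD40 is detected by fluorescence ELISA in a human vascular co-culture of endothelium and PBMC at 24 h.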

[16] = read-out: CD69, CD69 (gene 969); assay: BSK_SAg_CD69: BioMAP Diversity Plus: SAg Assay for CD69 Biomarker Activity (AID 2283089); details: primary human HUVEC with PBMC; actives raise or lower the signal;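 for AC50: cell surface CD69 protein quantified by ELISA with fluorescence detection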
Outline: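 ELISA, fluorescence read-out: CD69 on human umbilical vein endothelial cell + PBMC co-culture, 24 h post-dosing. Gain or loss of signal fitted bidirectionally against DMSO baseline.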

[17] = read-out: Monocyte Chemoattractant Protein-1 (MCP1), CCL2 (gene 6347); assay: BSK_SAg_MCP1: BioMAP Diversity Plus: SAg Assay for Monocyte Chemoattractant Protein-1 (MCP1) Biomarker Activity (AID 2283090); details: primary human HUVEC with PBMC; actives raise or lower the signal
Outline: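 MCP-1 levels in the endothelial–PBMC SAg co-culture were quantified by ELISA at 24 h post-dosing; both increases and decreases versus DMSO scored. Cytotoxicity monitored by SRB total protein in parallel cultures.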

[18] = read-out: E-selectin (Homo sapiens) (UniProt P16581); assay: BSK_SAg_Eselectin: BioMAP Diversity Plus: SAg Assay for Eselectin Biomarker Activity (AID 2283091); details: primary human HUVEC with PBMC; actives raise or lower the signal
Outline: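 Endpoint values derive from bidirectional fitting relative to DMSO, using ELISA-measured E-selectin in a human vascular co-culture (umbilical vein endothelium plus PBMC) sampled 24 h after dosing.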

[19] = BSK_LPS_PGE2: BioMAP Diversity Plus: LPS Assay for Prostaglandin E2 (PGE2) Biomarker Activity (AID 2283082); details: primary human HUVEC with PBMC; actives raise or lower the signal
Outline: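 HUVEC plus PBMC co-culture stimulated with LPS; secreted PGE2 quantified by ELISA 24 h after chemical dosing. Activity fitted bidirectionally against DMSO as negative control and baseline; parallel SRB total-protein staining served as cytotoxicity check.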

Measured: AC50

Chain of E-selectin (Homo sapiens) (P16581 whole entry, looked up): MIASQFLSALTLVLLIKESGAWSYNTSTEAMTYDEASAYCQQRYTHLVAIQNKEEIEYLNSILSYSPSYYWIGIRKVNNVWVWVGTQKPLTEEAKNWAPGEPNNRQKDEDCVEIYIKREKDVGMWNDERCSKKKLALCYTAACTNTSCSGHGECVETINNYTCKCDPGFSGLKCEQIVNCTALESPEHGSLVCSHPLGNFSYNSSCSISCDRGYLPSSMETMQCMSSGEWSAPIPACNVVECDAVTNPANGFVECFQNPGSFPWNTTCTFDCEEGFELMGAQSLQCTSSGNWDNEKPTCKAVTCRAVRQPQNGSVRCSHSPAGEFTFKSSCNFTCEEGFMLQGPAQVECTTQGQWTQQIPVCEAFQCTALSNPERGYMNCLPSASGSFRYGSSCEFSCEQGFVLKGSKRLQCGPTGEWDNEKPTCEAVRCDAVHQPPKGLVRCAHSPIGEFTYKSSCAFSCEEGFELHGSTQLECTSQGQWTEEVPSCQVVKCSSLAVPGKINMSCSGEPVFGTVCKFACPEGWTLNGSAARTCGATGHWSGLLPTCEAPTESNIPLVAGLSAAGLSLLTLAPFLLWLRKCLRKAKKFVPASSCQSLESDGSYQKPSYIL
Chain of Tumor necrosis factor (Homo sapiens) (P01375 whole entry, looked up): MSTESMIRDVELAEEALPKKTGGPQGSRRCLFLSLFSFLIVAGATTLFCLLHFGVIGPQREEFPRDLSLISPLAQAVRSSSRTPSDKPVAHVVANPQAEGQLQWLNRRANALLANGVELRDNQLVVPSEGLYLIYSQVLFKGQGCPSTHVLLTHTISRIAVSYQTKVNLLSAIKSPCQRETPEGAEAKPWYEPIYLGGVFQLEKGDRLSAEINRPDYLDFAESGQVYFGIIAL

CN(C)C(=O)Nc1ccc(Oc2ccc(Cl)cc2)cc1
inactive: [1] | [2] | [3] | [4] | [5] | [6] | [7] | [8] | [9] | [10] | [11] | [12] | [13] | [14] | [15] | [16] | [17] | [18]

C=C(C)C(=O)OCCOCCOCCOCCOC(=O)C(=C)C
inactive: [1] | [2] | [3] | [4] | [5] | [6] | [7] | [8] | [9] | [19] | [10] | [11] | [12] | [13] | [14] | [15] | [16] | [17] | [18]

Clc1cc(Cl)c(-c2c(Cl)c(Cl)cc(Cl)c2Cl)cc1Cl
inactive: [6] | [7] | [9] | [11] | [12] | [17]
active: [1] 4.16 µM | [2] 8.51 µM | [3] 10 µM | [4] 10 µM | [5] 8.81 µM | [8] 12.5 µM | [10] 1.98 µM | [13] 3.5 µM | [14] 15.6 µM | [15] 16.3 µM | [16] 10 µM | [18] 14.9 µM

CC(C)(N=C=O)c1cccc(C(C)(C)N=C=O)c1
inactive: [1] | [2] | [3] | [4] | [5] | [6] | [7] | [8] | [9] | [10] | [11] | [12] | [13] | [14] | [15] | [16] | [17] | [18]

C=C(C)C(=O)OCCOCCOCCOC(=O)C(=C)C
active: [3] 3.97 µM
inactive: [1] | [2] | [4] | [5] | [6] | [7] | [8] | [9] | [10] | [11] | [12] | [13] | [14] | [15] | [16] | [17] | [18]

IC(I)I
inactive: [1] | [2] | [3] | [4] | [5] | [6] | [7] | [8] | [9] | [10] | [11] | [12] | [13] | [14] | [15] | [16] | [17] | [18]
